The values below come from PubChem BioAssay (Tox21).

A number with no mark means an inactive call. Activity calls are given as the source filed them. Calls come from the whole dose curve; as a rule, active = well fitted curve in the direction sought with a large enough effect in the repeat runs; inconclusive = weak or mixed curves; inactive = flat fitted curve, though single readings scatter. Positions of bridges follow the written chain, without caps; N, C: chain ends. Non-standard residues stand in square brackets, D forms with d. Residues, ends and D or L forms follow the SMILES beside them. ξ: configuration not given here. *: point of attachment. d(aThr) = C[C@@H](O)[C@@H](N)C(=O)O; ξThr(3R) = C[C@@H](O)C(N)C(=O)O; X3 = CC[C@@H](C)CCCCC(=O)*; dDab = NCC[C@@H](N)C(=O)O
% is set by controls: 0 for no effect and ±100 for the full control effect.

A short description of this test: qHTS assay to test for compound auto fluorescence at 535 nm (green) in HepG2 cells (AID 720675). The settings on record: green autofluorescence 485/535 nm, 1 h; series mostly up to 46 µM; fluorescence, % of fluorescein control: at the top concentration. Background: In qHTS, concentration-response curves come from the screen itself.
For `Cc1cc(O)c2c(c1)O[C@@]1(C)CC[C@H]3C(C)(C)CCCC34CO[C@@H]2[C@H]41` (some centres not stated), the “fluorescence, % of fluorescein control” value is -0.0049%.
Regarding `COc1ccc(C2NC(=S)N3C(c4ccc(OC)c(OC)c4)NC(=S)N23)cc1OC` (configuration not stated), the “fluorescence, % of fluorescein control” value was 0.0345%.
The same measure, in the same setting: in the case of `CC(CN(C)C)CN1c2ccccc2Sc2ccc(C(F)(F)F)cc21` (configuration not stated) it was 0.144%; in that of `C[C@@H]1CCC2[C@@H](C)[C@@H](O)O[C@@H]3O[C@@]4(C)CC[C@@H]1[C@@]23OO4` (some centres not stated), 0.0043%.
With `CCc1ccc2c(c1)N(CC(C)CN(C)C)c1ccccc1S2` (configuration not stated), the “fluorescence, % of fluorescein control” value is 0.0413%.
Take `CCCCCCCCCCCCCCCCCC[N+](C)(C)CCC[Si](OC)(OC)OC`: the “fluorescence, % of fluorescein control” value was 0.0184%.
Regarding `CCOC(=O)[C@H](CS)NCCN[C@@H](CS)C(=O)OCC`, the “fluorescence, % of fluorescein control” value is 0.0081%.
`CC1(C)S[C@@H]2[C@H](NC(=O)[C@H](NC(=O)N3CCN(S(C)(=O)=O)C3=O)c3ccccc3)C(=O)N2[C@H]1C(=O)O`: the “fluorescence, % of fluorescein control” value was -0.0291%.
Consider `Cn1c(O)c(N=NC(N)=S)c2ccccc21`, for which the “fluorescence, % of fluorescein control” value was -0.0236%.
On the same count and under the same terms, in the case of `CC1=C[C@H](O)CC(C)(C)[C@H]1/C=C/C(C)=C/C=C/C(C)=C/C=C/C=C(C)/C=C/C=C(C)/C=C/C1=C(C)C[C@@H](O)CC1(C)C` it was 0.237%.
On the same count and under the same terms, then `NCCC(=O)[N-][C@@H](Cc1cnc[nH]1)C(=O)O.[Zn]`, with 0.0065%; and `C#C[C@]1(O)CC[C@H]2[C@@H]3CCC4=CCCC[C@@H]4[C@H]3C(=C)C[C@@]21CC`, with -0.0785%; and `C=C1C(=C/C=C2\CCC[C@]3(C)[C@@H]([C@H](C)/C=C/[C@H](C)C(C)C)CC[C@@H]23)C[C@@H](O)C[C@@H]1O`, with -0.0968%.
Same read-out and setting: then `CC(=O)[C@@]1(O)CC[C@H]2[C@@H]3C=C(Cl)C4=CC(=O)CC[C@]4(C)[C@H]3CC[C@@]21C`, with -0.064%; and `CC[C@@H](C)CCCCC(=O)N[C@H](CCN)C(=O)N[C@@H](C(=O)N[C@H](CCN)C(=O)N[C@@H]1CCNC(=O)C([C@@H](C)O)NC(=O)[C@@H](CCN)NC(=O)[C@@H](CCN)NC(=O)[C@@H](CC(C)C)NC(=O)[C@@H](Cc2ccccc2)NC(=O)[C@@H](CCN)NC1=O)[C@@H](C)O` (stereo partly drawn) (X3-[dDab][d(aThr)][dDab][dDab][dDab][dF][dL][dDab][dDab][ξThr(3R)]; lactam 4-C), with 0.0026%.
Consider `COc1ccccc1N1CCN(CCCC(=O)c2ccc(F)cc2)CC1`, for which the “fluorescence, % of fluorescein control” value was -0.127%.
With `CCC(=O)Oc1ccc2c(c1)CC[C@@H]1[C@@H]2CC[C@]2(C)[C@@H](OC(=O)CC)CC[C@@H]12`, the “fluorescence, % of fluorescein control” value was 0.0593%.
Still for that read-out and setting: then `CC(=O)Oc1cc(C)c(OC(C)=O)c2ccccc12`, with 0.144%.
As to `CC(C)(C)NC(=O)[C@H]1CC[C@H]2[C@@H]3CC=C4C=C(C(=O)O)CC[C@]4(C)[C@H]3CC[C@]12C`, the “fluorescence, % of fluorescein control” value was 0.0195%.
The same measure, in the same setting: then `Clc1ccc(COC(Cn2ccnc2)c2ccc(Cl)cc2Cl)c(Cl)c1` (configuration not stated), with -0.058% [at 18.6 µM].
`CCCCC[C@H](O)/C=C/[C@H]1[C@H](O)CC(=O)[C@@H]1CCCCCCC(=O)O`: the “fluorescence, % of fluorescein control” value was 0.025% [at 18.6 µM].
On to `CCOC(=O)C1=C(COCCN)NC(C)=C(C(=O)OC)C1c1ccccc1Cl` (configuration not stated), for which the Potency entry is “inactive”.
Consider `CN1CCN(CCCN2c3ccccc3Sc3ccccc32)CC1`, for which the “fluorescence, % of fluorescein control” value was 0.0397%.
As for `CN[C@@H]1[C@@H](O)[C@@H](O[C@@H]2[C@@H](O)[C@H](OC3OC(CN)=CCC3N)[C@@H](N)C[C@H]2N)OC[C@]1(C)O` (some centres not stated), the “fluorescence, % of fluorescein control” value is 0.076% [at 18.6 µM].
The same measure, in the same setting: in the case of `CCC[C@@H]1C[C@@H](C(=O)N[C@@H]([C@H]2O[C@H](SC)[C@H](O)[C@@H](O)[C@H]2O)[C@H](C)Cl)N(C)C1` it was 0.0127%; in that of `CCC[C@@]1(CCc2ccccc2)CC(O)=C([C@H](CC)c2cccc(NS(=O)(=O)c3ccc(C(F)(F)F)cn3)c2)C(=O)O1`, -0.116%; in that of `CCCCCCC(=O)O[C@H]1CC[C@H]2[C@@H]3CCc4cc(O)ccc4[C@H]3CC[C@]12C`, -0.0029%.
Regarding `CCC(=O)OCC(=O)[C@@]1(OC(=O)CC)[C@@H](C)C[C@H]2[C@@H]3CCC4=CC(=O)C=C[C@]4(C)[C@@]3(F)[C@@H](O)C[C@@]21C`, the “fluorescence, % of fluorescein control” value was -0.0096%.
Same read-out and setting: then `CCCC1([C@H](O)C/C=C/[C@H]2[C@H](O)CC(=O)[C@@H]2CCCCCCC(=O)OC)CCC1`, with 0.0134%; and `C=C1C(=C/C=C2\CCC[C@]3(C)[C@@H]([C@H](C)CCCC(C)(C)O)CC[C@@H]23)C[C@@H](O)C[C@@H]1O`, with 0.231%; and `CC[C@]1(O)CC2CN(CCc3c([nH]c4ccccc34)[C@@](C(=O)OC)(c3cc4c(cc3OC)N(C)[C@H]3[C@@](O)(C(N)=O)[C@H](O)[C@]5(CC)C=CCN6CC[C@]43[C@@H]65)C2)C1` (some centres not stated), with 0.403%.
Still for that read-out and setting: then `CCC(=O)NS(=O)(=O)c1ccc(-c2c(-c3ccccc3)noc2C)cc1`, with -0.0805%.
